This note sets out measurements from ChEMBL document CHEMBL1157539, “Thousands of chemical starting points for antimalarial lead identification” (Nature, 2010).

Where “and” joins values, the source holds several entries; their conditions need not be identical. Identical values can stand only once.

In general, Inhibition refers to the share of the control response that was lost under treatment.

What all share (assay type): functional
Experiment [1] concerns Plasmodium falciparum. The experiment is described as follows: GSK_TCMDC: Inhibition of Plasmodium falciparum 3D7 in whole red blood cells, using parasite LDH activity as an index of growth. Test compounds present at 2uM.
Experiment [2] has as its system Plasmodium falciparum. The experiment is described as follows: GSK_TCMDC: Inhibition of Plasmodium falciparum Dd2 in whole red blood cells, using parasite LDH activity as an index of growth. Test compounds present at 2uM.
The next experiment relates to HepG2. The experiment can be described thus: GSK_TCMDC: Percent inhibition of human HepG2 cell line. Test compounds present at 10uM.

As for `CN1CCC(O)(c2ccc(Br)cc2)C(C(O)c2ccc(Br)cc2)C1.CS(=O)(=O)O` (configuration not stated), the values for the Inhibition in the experiment with Plasmodium falciparum [1], in the experiment on Plasmodium falciparum [2] and with HepG2 were 98%, 99% and 28%, respectively.

On to `O=C(/C=C/c1ccc(Cl)c(Cl)c1)NCCC1CCC(N2CCC(c3c[nH]c4ccccc34)CC2)CC1` (configuration not stated), for which the Inhibition in the experiment on Plasmodium falciparum [1] was found to be 100%; in the experiment with Plasmodium falciparum [2], 99%; with HepG2 it was 91%.

Take `CC(Cc1ccc(OCCCCOc2ccccc2)cc1)NCCCn1ccnc1` (configuration not stated): the Inhibition in the experiment with Plasmodium falciparum [1], in the experiment with Plasmodium falciparum [2] and with HepG2 was 100% throughout.

Regarding `O=C(CCc1ccco1)NC1CCN(CC2(c3ccc(Cl)cc3)CCC2)CC1`, the Inhibition in the experiment on Plasmodium falciparum [1] was found to be 99%; in the experiment on Plasmodium falciparum [2], 67%; in the experiment on HepG2, 0%.

With `CC(Cc1ccc(Oc2ccccc2)cc1)NCC(O)c1cccc(C(F)(F)F)c1` (configuration not stated), the figures for the Inhibition in the experiment on Plasmodium falciparum [1], in the experiment with Plasmodium falciparum [2] and in the experiment with HepG2 were 98%, 99% and 16%, respectively.

For the molecule `CN1C(=O)OC[C@@H]1Cc1ccc2[nH]cc(C3=CCN(Cc4ccccc4)CC3)c2c1`, the Inhibition in the experiment on Plasmodium falciparum [1] is recorded as 86%; in the experiment on Plasmodium falciparum [2], 66%; in the experiment on HepG2, 4%.

On to `CN1CC=C(c2c[nH]c3ccc(-c4ccccc4)cc23)CC1`, for which the Inhibition amounted to 93% in the experiment with Plasmodium falciparum [1], 60% in the experiment with Plasmodium falciparum [2] and 14% in the experiment on HepG2.

Consider `O=C(NCc1ccc(S(=O)(=O)N2CCC(CN3CCC(c4c[nH]c5ccccc45)CC3)CC2)s1)c1ccccc1`, for which the Inhibition in the experiment on Plasmodium falciparum [1] was 92%; in the experiment with Plasmodium falciparum [2], 21%; in the experiment with HepG2 it was 32%.

As for `CC[C@H]1CN2CC[C@H]1C[C@H]2[C@H](O)c1ccnc2ccc(O)cc12.Cl`, the Inhibition in the experiment with Plasmodium falciparum [1] is listed as 99%; in the experiment on Plasmodium falciparum [2], 2%; in the experiment on HepG2 it was 11%.

As for `CC[C@H]1CN2CC[C@H]1C[C@H]2[C@H](O)c1cc(N2CCCC(C(=O)N(CC)CC)C2)nc2ccc(OC)cc12` (some centres not stated), the Inhibition is on record as 100% with Plasmodium falciparum [1], 99% with Plasmodium falciparum [2] and 0% in the experiment with HepG2.

As for `Cc1[nH]c2ccccc2c1C1CCN(CC2CCC(NC(=O)/C=C/c3ccc(Cl)c(Cl)c3)CC2)CC1` (configuration not stated), the figures for the Inhibition in the experiment on Plasmodium falciparum [1], in the experiment on Plasmodium falciparum [2] and in the experiment with HepG2 were 100%, 93% and 15%, respectively.

With `C=C[C@H]1CN2CC[C@H]1C[C@H]2[C@H](O)c1cc(/C=C/c2ccc(F)cc2)nc2ccc(OC)cc12.Cl`, the Inhibition in the experiment on Plasmodium falciparum [1] is 99%; in the experiment on Plasmodium falciparum [2], 99%; with HepG2, 25%.

Turning to `Cc1cc(NC(=O)[C@@H](Nc2ccc(C#N)c3ccccc23)C2CCCCC2)ccc1F.O=C(O)C(F)(F)F`, the Inhibition is 95% in the experiment with Plasmodium falciparum [1], 83% in the experiment on Plasmodium falciparum [2] and 10% with HepG2.

For `COc1ccc(N(c2nc(-c3cc(Cl)ccc3Cl)cs2)C2CCNCC2)cc1.O=C(O)C(F)(F)F`, the Inhibition with Plasmodium falciparum [1] was determined as 91%; in the experiment with Plasmodium falciparum [2] it was 4%; in the experiment on HepG2 it was 17%.

As for `O=C(NC1CCC(CN2CCC(c3c[nH]c4ccccc34)CC2)CC1)c1csc(-c2ccc(C(F)(F)F)cc2Cl)n1` (configuration not stated), the Inhibition in the experiment on Plasmodium falciparum [1] turned out to be 99%; in the experiment on Plasmodium falciparum [2], 75%; in the experiment on HepG2 it was 32%.

On to `O=C(/C=C/c1ccc(Cl)c(Cl)c1)NCC1CCCC(CN2CCC(c3c[nH]c4ccccc34)CC2)C1` (configuration not stated), for which the values for the Inhibition with Plasmodium falciparum [1], with Plasmodium falciparum [2] and in the experiment with HepG2 were 98%, 43% and 61%, respectively.

Consider `O=C(/C=C/c1ccc(Cl)c(Cl)c1)N1CCC(CN2CCC(c3c[nH]c4cc(C(F)(F)F)ccc34)CC2)CC1`, for which the values for the Inhibition with Plasmodium falciparum [1], in the experiment on Plasmodium falciparum [2] and in the experiment with HepG2 were 99%, 38% and 6%, respectively.

Consider `O=C(CSc1ccc(Cl)cc1)NC1CCC(CN2CCC(c3c[nH]c4ccccc34)CC2)CC1` (configuration not stated), for which the Inhibition with Plasmodium falciparum [1] was 95%; in the experiment on Plasmodium falciparum [2], 21%; in the experiment on HepG2, 41%.

As to `CC(Cc1ccc([N+](=O)[O-])cc1)NCC(O)c1cccc(C(F)(F)F)c1` (configuration not stated), the results for the Inhibition in the experiment with Plasmodium falciparum [1], with Plasmodium falciparum [2] and with HepG2 were 98%, 92% and 0%, respectively.

For `COc1cc(NCCCNC(=O)c2cn(Cc3ccccc3)c3ccccc23)nc2ccccc12`, the Inhibition came to 100% in the experiment with Plasmodium falciparum [1], 66% with Plasmodium falciparum [2] and 13% in the experiment with HepG2.

Turning to `O=C(/C=C/c1ccccc1O)NC1CCC(CN2CCC(c3c[nH]c4ccccc34)CC2)CC1` (configuration not stated), the Inhibition was 100% in the experiment on Plasmodium falciparum [1]; 45% and 73% in the experiment on Plasmodium falciparum [2]; 11% and 22% with HepG2.

On to `COc1ccc(F)cc1-c1csc(N(c2ccc(F)cc2)C2CCNCC2)n1.O=C(O)C(F)(F)F`, for which the Inhibition in the experiment with Plasmodium falciparum [1] is given as 94%; in the experiment on Plasmodium falciparum [2], 0%; with HepG2, 15%.

With `CC[C@H]1CN2CC[C@@H]1C[C@H]2[C@H](O)c1cc(N2CCC(O)(c3ccccc3)CC2)nc2ccc(OC)cc12`, the Inhibition with Plasmodium falciparum [1] came to 100%; in the experiment on Plasmodium falciparum [2], 98%; with HepG2, 14%.

As to `O=C(/C=C/c1ccsc1)NC1CCC(CN2CCC(c3c[nH]c4ccccc34)CC2)CC1` (configuration not stated), the Inhibition in the experiment with Plasmodium falciparum [1] came to 82%; in the experiment on Plasmodium falciparum [2], 20%; with HepG2 it was 29%.

For the molecule `Cc1[nH]c2cc(Cl)ccc2c1C1=CCN(CCCCC2(C)C(=O)Nc3c(F)cccc32)CC1` (configuration not stated), the Inhibition in the experiment on Plasmodium falciparum [1] came out at 90%; in the experiment on Plasmodium falciparum [2], 74%; in the experiment on HepG2, 14%.

As to `O=C(/C=C/c1ccc(Cl)c(Cl)c1)NCCCCCN1C2CCC1CC(c1c[nH]c3ccc(O)cc13)C2` (configuration not stated), the Inhibition with Plasmodium falciparum [1] is 100% and 91%; in the experiment on Plasmodium falciparum [2], 0% and 20%; in the experiment with HepG2, 9% and 26%.

For `CC[C@H]1CN2CC[C@H]1C[C@H]2[C@H](O)c1cc(-c2ccccc2C(F)(F)F)nc2ccc(OC)cc12.Cl`, the Inhibition in the experiment on Plasmodium falciparum [1] stood at 98%; with Plasmodium falciparum [2] it was 99%; in the experiment with HepG2 it was 0%.

As for `Cc1[nH]c2ccccc2c1C1=CCN(CCCCC2(C)C(=O)Nc3ccccc32)CC1` (configuration not stated), the Inhibition in the experiment with Plasmodium falciparum [1] is given as 94%; in the experiment with Plasmodium falciparum [2], 89%; in the experiment on HepG2, 8%.

On to `O=C(/C=C/c1cc(F)cc(C(F)(F)F)c1)N1CCC(CN2CCC(c3c[nH]c4ccccc34)CC2)CC1`, for which the Inhibition in the experiment with Plasmodium falciparum [1] worked out at 100%; with Plasmodium falciparum [2], 74%; with HepG2, 32%.
